{"source": "PubChem BioAssay AID430", "about": "(Sanford-Burnham Center for Chemical Genomics, 2006)", "note": "Out of some 63,000 compounds screened, about 1,100 (1.7%) were called active. No stated cut-off is given here; in the data, active means cytotoxicity above about 50%; inactive means the rest. This excerpt belongs to a sample that is enriched for actives. Potency and affinity values are given separately.", "data": [{"assay": "cytotoxicity in HPDE-C7 cells, cell-based, fluorescence, HTS (AID 430);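 further: cells exposed to compound for 48 hours before viability readout; 0% = vehicle and 100% = reference cytotoxic drug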", "details": "HPDE-C7 pancreatic duct cells viability, at 10 µM, active compounds read high", "values": [{"smiles": "COc1cc(C(=O)N2CCN(C(=O)c3ccccc3)CC2)cc(OC)c1OC", "cytotoxicity": "-2.2% (inactive)"}, {"smiles": "COC(=O)c1sc(NC(=O)CSc2nnc(C(C)C)n2C)nc1C", "cytotoxicity": "-8.2% (inactive)"}, {"smiles": "CCC(Sc1nccn1C)C(=O)Nc1cccc2ccccc12", "note": "(stereo not given)", "cytotoxicity": "-6.2% (inactive)"}, {"smiles": "CCCOc1c(OC)cccc1C1CC(=O)Nc2cc3c(cc21)OCO3", "note": "(stereo not given)", "cytotoxicity": "12.7% (inactive)"}, {"smiles": "O=C(COc1ccccc1)N(Cc1ccco1)C1CCS(=O)(=O)C1", "note": "(stereo not given)", "cytotoxicity": "-19.1% (inactive)"}, {"smiles": "O=C(O)CSc1nnc(-c2ccccc2)o1", "cytotoxicity": "0.1% (inactive)"}, {"smiles": "O=C(COC(=O)c1n[nH]c2ccccc12)NC(=O)NCc1ccco1", "cytotoxicity": "-1.6% (inactive)"}, {"smiles": "CC(C)NC(=O)Cn1c(SCC(=O)N2CCCc3ccccc32)nc2ccccc21", "cytotoxicity": "-5.8% (inactive)"}, {"smiles": "CCOc1ccc2nc(C)cc(C(=O)O)c2c1", "cytotoxicity": "33.6% (inactive)"}, {"smiles": "COc1ccccc1-n1cnc2cc(NCc3ccco3)ccc21", "cytotoxicity": "63.6% (active)"}, {"smiles": "Cc1cc(Nc2nc3c(c(=O)n(C)c(=O)n3C)n2C)n(-c2ccccc2)n1", "cytotoxicity": "-9% (inactive)"}, {"smiles": "CN(CCC#N)S(=O)(=O)c1ccc2c(c1)c(=O)n(C)c(=O)n2C", "cytotoxicity": "-12.5% (inactive)"}, {"smiles": "O=C(c1cc2ccccc2oc1=O)N1CCSC1c1ccco1", "note": "(stereo not given)", "cytotoxicity": "4.9% (inactive)"}, {"smiles": "Cc1ccc(NC(=O)N2CCC(C(=O)NCCC3=CCCCC3)CC2)cc1", "cytotoxicity": "-6.2% (inactive)"}, {"smiles": "CC1CCN(c2nc3ccccc3nc2C(C#N)S(=O)(=O)c2ccccc2)CC1", "note": "(stereo not given)", "cytotoxicity": "12.4% (inactive)"}, {"smiles": "N#CCCCSc1nnc(-c2ccc(Cl)cc2)n1-c1ccccc1", "cytotoxicity": "-20.2% (inactive)"}, {"smiles": "CCn1ncc(C2=NOC(C(=O)NCc3ccc(Cl)cc3)C2)c1C", "note": "(stereo not given)", "cytotoxicity": "65.1% (active)"}, {"smiles": "CCOC(=O)CCn1nc(-c2ccccc2)cc1N", "cytotoxicity": "-7.8% (inactive)"}, {"smiles": "Cc1cc(=O)[nH]c2ccccc12", "cytotoxicity": "-2.8% (inactive)"}, {"smiles": "COc1ccc(NC(=O)c2nc[nH]c2C(=O)Nc2ccccc2C)cc1", "cytotoxicity": "55.3% (active)"}, {"smiles": "COc1ccc2c(c1)c(C(O)CN1CCC3(CC1)OCCO3)c(C)n2C", "note": "(stereo not given)", "cytotoxicity": "9% (inactive)"}, {"smiles": "COc1c(Br)cc(Br)cc1/C=N/n1c(C)nnc1C", "cytotoxicity": "2.9% (inactive)"}, {"smiles": "COc1ccc(-n2c(NC(=O)c3ccco3)c(C#N)c3nc4ccccc4nc32)cc1", "cytotoxicity": "5.6% (inactive)"}, {"smiles": "CC(=O)N1CCN(CC(=O)Nc2c(Cl)cc(Cl)cc2Cl)CC1", "cytotoxicity": "0% (inactive)"}, {"smiles": "O=C(NCCCN1CCN(CCCNC(=O)c2ccc(F)cc2)CC1)c1ccc(F)cc1", "cytotoxicity": "-6.2% (inactive)"}, {"smiles": "Cc1cccc(S(=O)(=O)c2c(N)n(/N=C/c3cccnc3)c3nc4ccccc4nc23)c1", "cytotoxicity": "28.2% (inactive)"}, {"smiles": "CCC(C)Oc1cccc(OCCCCN2C(=O)NC(C)(C)C2=O)c1", "note": "(stereo not given)", "cytotoxicity": "8.5% (inactive)"}, {"smiles": "CCc1c(O)nc(SCC(=O)Nc2ccc(OC)cc2)n(C2CCCCC2)c1=O", "cytotoxicity": "-8.3% (inactive)"}, {"smiles": "O=C(Nc1cccc(NC(=O)c2ccc(-c3cccc(Br)c3)o2)c1)c1ccco1", "cytotoxicity": "63% (active)"}, {"smiles": "COc1cc2cc3c(N)c(C(=O)NCc4ccco4)sc3nc2cc1OC", "cytotoxicity": "31.5% (inactive)"}, {"smiles": "Cc1nc(NCc2ccco2)c(C#N)c2c1COC(C)(C)C2", "cytotoxicity": "-17.6% (inactive)"}, {"smiles": "Cc1nc2sc3c(c2c2nnc(SCC(=O)NCc4ccco4)n12)CCCC3", "cytotoxicity": "-3.2% (inactive)"}, {"smiles": "CCOC(=O)c1cccc(S(=O)(=O)N(CCO)Cc2cc3cc(OC)c(OC)cc3[nH]c2=O)c1", "cytotoxicity": "-19.4% (inactive)"}, {"smiles": "O=C(O)CCCC(=O)Nc1ccccc1Br", "cytotoxicity": "5.7% (inactive)"}, {"smiles": "O=C1CC(c2cccs2)c2cc3c(cc2N1)OCO3", "note": "(stereo not given)", "cytotoxicity": "1% (inactive)"}, {"smiles": "N=c1c2c(-c3ccccc3)c(-c3ccccc3)oc2ncn1CCN1CCOCC1", "cytotoxicity": "29.3% (inactive)"}, {"smiles": "Cc1csc(SCC(=O)Nc2c(C)n(C)n(-c3ccccc3)c2=O)n1", "cytotoxicity": "3.8% (inactive)"}, {"smiles": "Cc1sc2ncnc(SCc3ccco3)c2c1C", "cytotoxicity": "-13.2% (inactive)"}, {"smiles": "COC(=O)c1ccc2c(=O)n(CCC3=CCCCC3)c(SCC(=O)N3CCCC3)nc2c1", "cytotoxicity": "-13.9% (inactive)"}, {"smiles": "CCc1nnc(NC2=NCCC2)s1", "cytotoxicity": "-21.5% (inactive)"}, {"smiles": "O=C(Nc1ccc2c(c1)OCCO2)C1CCN(S(=O)(=O)c2ccc(Br)s2)CC1", "cytotoxicity": "6.5% (inactive)"}, {"smiles": "CCCc1nc2sc3c(c2c(=O)n1N)CCC3", "cytotoxicity": "3% (inactive)"}, {"smiles": "O=C(NCc1ccc(Cl)c(Cl)c1)c1ccco1", "cytotoxicity": "-4.6% (inactive)"}, {"smiles": "COc1cc(S(=O)(=O)N2CCCC3(CCCCC3)C2)ccc1-n1cnnn1", "cytotoxicity": "78.1% (active)"}, {"smiles": "CCOC(=O)c1ccc(OCC(=O)c2ccc(O)cc2O)cc1", "cytotoxicity": "-2.2% (inactive)"}, {"smiles": "O=C(CSc1c2c(nc3ccc(Cl)cc13)CCCC2)N1CCN(C(=O)c2ccco2)CC1", "cytotoxicity": "106% (active)"}, {"smiles": "Cc1cc(C)nc(N2CCC(CNC(=O)CCc3ccccc3)CC2)n1", "cytotoxicity": "-11.3% (inactive)"}, {"smiles": "CCCn1c(N)c(N(C)C)c(=O)n(CC(=O)Nc2ccc(OC(F)(F)F)cc2)c1=O", "cytotoxicity": "-2.7% (inactive)"}, {"smiles": "O=C(O)C1CCCN(S(=O)(=O)c2ccc(F)cc2)C1", "note": "(stereo not given)", "cytotoxicity": "-13.4% (inactive)"}, {"smiles": "COCCn1c(SCC(=O)OCc2ccccc2)nc2c1c(=O)[nH]c(=O)n2C", "cytotoxicity": "-3.3% (inactive)"}, {"smiles": "Cc1[nH]c2ccccc2c1NC(=O)CN1CCN(c2cccc(C(F)(F)F)c2)CC1", "cytotoxicity": "62.1% (active)"}, {"smiles": "COc1ccc(S(=O)(=O)N2CCN(c3cccc(C)c3C)CC2)cc1", "cytotoxicity": "2% (inactive)"}, {"smiles": "N#Cc1cc2c(nc1SCC(=O)NCc1ccc3c(c1)OCO3)CCCCC2", "cytotoxicity": "-27.8% (inactive)"}, {"smiles": "COC(=O)c1ccc(-c2nc3ccccc3o2)cc1", "cytotoxicity": "-9.2% (inactive)"}, {"smiles": "COc1ccc(C2C(C(=O)NCCN3CCOCC3)c3ccccc3C(=O)N2C)cc1OC", "note": "(stereo not given)", "cytotoxicity": "-4.3% (inactive)"}, {"smiles": "Cc1ccc(N=c2oc3cc(O)ccc3cc2C(N)=O)cc1", "cytotoxicity": "3.9% (inactive)"}, {"smiles": "CCCCNC(=O)c1c(N)n(/N=C/c2cccnc2)c2nc3ccccc3nc12", "cytotoxicity": "4% (inactive)"}, {"smiles": "COCCNC(=O)c1cc2c(=O)n3cccc(C)c3nc2n1C", "cytotoxicity": "52.8% (active)"}, {"smiles": "CCOc1ccccc1OCC(=O)O", "cytotoxicity": "4.2% (inactive)"}, {"smiles": "NC(=O)c1ccccc1NS(=O)(=O)Cc1ccc(Cl)cc1", "cytotoxicity": "0% (inactive)"}, {"smiles": "Cc1ccc(S(=O)(=O)C(C#N)c2nc3ccccc3nc2N2CCCC2)cc1C", "note": "(stereo not given)", "cytotoxicity": "53.9% (active)"}, {"smiles": "COc1ccccc1-c1nnc2sc(-c3cc4ccccc4o3)nn12", "cytotoxicity": "56.2% (active)"}, {"smiles": "Nc1ccc(N2CCCCC2)cc1N1CCCCC1", "cytotoxicity": "37% (inactive)"}, {"smiles": "Cc1nnc(Nc2ccc(C(=O)NCCO)cc2)c2ccccc12", "cytotoxicity": "8.6% (inactive)"}, {"smiles": "CCCCCSc1nc2c(cnn2-c2ccccc2)c(=O)[nH]1", "cytotoxicity": "57.7% (active)"}, {"smiles": "CC(C)CN(C#N)c1nc(N2CCOCC2)nc(N2CCOCC2)n1", "cytotoxicity": "6.3% (inactive)"}, {"smiles": "COc1cccc(N2CCN(C3CC(=O)N(c4ccc(Cl)c(Cl)c4)C3=O)CC2)c1", "note": "(stereo not given)", "cytotoxicity": "1.1% (inactive)"}, {"smiles": "CCCc1ccc(Oc2cn[nH]c2-c2ccc(O)cc2O)cc1", "cytotoxicity": "44.2% (inactive)"}, {"smiles": "COc1ccc(S(=O)(=O)NCCSc2ccc(C)cc2)cc1OC", "cytotoxicity": "12.8% (inactive)"}, {"smiles": "Cc1noc(C)c1COC(=O)CCN1c2ccccc2Sc2ccccc21", "cytotoxicity": "-8% (inactive)"}, {"smiles": "COc1ccc(Cl)cc1C(=O)N1CCN=C1SC", "cytotoxicity": "-11.2% (inactive)"}, {"smiles": "Cc1ccc(C)c(S(=O)(=O)c2c(N)n(/N=C/c3ccco3)c3nc4ccccc4nc23)c1", "cytotoxicity": "33.6% (inactive)"}, {"smiles": "CC1CCC(C(=O)NC(C(=O)NCCN2CCC(C)CC2)C(C)C)CC1", "note": "(stereo not given)", "cytotoxicity": "-16.7% (inactive)"}, {"smiles": "OCCNCC(O)Cn1ccc2ccccc21", "note": "(stereo not given)", "cytotoxicity": "-15.1% (inactive)"}, {"smiles": "COC(=O)Nc1ccc(NC(C)=O)cc1", "cytotoxicity": "-16% (inactive)"}, {"smiles": "CC(Sc1ccccc1)C(=O)Nc1ccc(S(=O)(=O)N2CCOCC2)cc1", "note": "(stereo not given)", "cytotoxicity": "-9.5% (inactive)"}, {"smiles": "COc1cccc2sc(Nc3nc(-c4ccccn4)cs3)nc12", "cytotoxicity": "65.7% (active)"}, {"smiles": "COC(=O)c1oc2ccc(Br)cc2c1-n1cccc1", "cytotoxicity": "1.1% (inactive)"}, {"smiles": "Cc1ccc(-c2noc(CSc3nc(N)cc(N)n3)n2)cc1", "cytotoxicity": "-1.6% (inactive)"}, {"smiles": "c1cncc(-c2nc(NCc3ccco3)c3ccccc3n2)c1", "cytotoxicity": "5.3% (inactive)"}, {"smiles": "Cc1ccc(C)c(Cn2c(=O)n(CCC(=O)NCc3ccco3)c(=O)c3ccccc32)c1", "cytotoxicity": "-14.5% (inactive)"}, {"smiles": "CCOc1ccc(C)cc1S(=O)(=O)NC1CCCCC1", "cytotoxicity": "4.3% (inactive)"}, {"smiles": "CN1CCN(c2nc(-c3cccnc3)nc3ccccc23)CC1", "cytotoxicity": "-0.2% (inactive)"}, {"smiles": "COc1ccccc1C(=O)Nc1ccc2c(c1)nc(CCNC(C)=O)n2C", "cytotoxicity": "-7.3% (inactive)"}, {"smiles": "Cc1ccc(S(=O)(=O)N2CCC(C(=O)Nc3nnc(COc4ccccc4)s3)CC2)cc1", "cytotoxicity": "-3.6% (inactive)"}, {"smiles": "Cc1ccc(SCc2[nH]nc3c2C(c2ccc(C)o2)C(C#N)=C(N)O3)cc1", "note": "(stereo not given)", "cytotoxicity": "44.5% (inactive)"}, {"smiles": "CC(=O)Nc1ccc(S(=O)(=O)N2CCN(c3cc(C)nc4ccccc34)CC2)cc1", "cytotoxicity": "2.1% (inactive)"}, {"smiles": "Cc1cc(C)c(C#N)c(SCS(=O)Cc2ccc(Cl)cc2)n1", "note": "(stereo not given)", "cytotoxicity": "50.3% (active)"}, {"smiles": "CCOCCCn1c(=S)[nH]c2cc(C(=O)NCCN(CC)CC)ccc2c1=O", "cytotoxicity": "1.7% (inactive)"}, {"smiles": "CCOC(=O)N1CCN(c2ncnc3c2[nH]c2ccc(OC)cc23)CC1", "cytotoxicity": "-5% (inactive)"}, {"smiles": "CCCCOC(=O)CSC1=C(C#N)C(c2ccc3c(c2)OCO3)CC(=O)N1", "note": "(stereo not given)", "cytotoxicity": "28.6% (inactive)"}, {"smiles": "N=c1n(CCOc2ccccc2)c2ccccc2n1CCN1CCOCC1", "cytotoxicity": "-22.8% (inactive)"}, {"smiles": "CCOc1ccc(-c2ncncc2-c2ccc(OC)cc2)c(O)c1", "cytotoxicity": "-11.9% (inactive)"}, {"smiles": "COc1cc(-c2nnc3sc(-c4cccs4)nn23)cc(OC)c1OC", "cytotoxicity": "75.8% (active)"}, {"smiles": "O=C(CCN1CCc2ccccc2C1)Nc1cccc(F)c1", "cytotoxicity": "3.9% (inactive)"}]}]}
